A selection: hits, their analogues and other compounds. The true share with any hit is near 11%.
JMJD2A Tudor: inhibitors of human JMJD2A Tudor domain; O75164; AlphaScreen JMJD2A-Tudor / H3K4me3 peptide binding; Potency, µM (titrated, usually from 114 µM), most hits filed as inhibitors; actives 4.4% (n = 390,000); AID 504339; further: nearly all actives have a fitted effect of over 50% in size
BAZ2B inh: blocks human BAZ2B | Q9UIF8 | AlphaScreen BAZ2B-H3K14Ac peptide displacement | Potency, µM (titrated, usually from 114 µM), hits mostly inhibitors | actives 4.4% (n = 360,000) | AID 504333; further: nearly all actives have a fitted effect of over 60% in size
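Protein-peptide AlphaScreen: BAZ2B 50 nM, b-H3K14Ac 50 nM, 1x PBS pH 7.4 + 0.01% Tween-20. Preincubation 30 min RT; cpd 30 min RT (top 110 uM); beads 20 min RT, light-protected.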
L3MBTL1 block: blocks human L3MBTL1; AID 485360; Potency, µM (series often up to 57.1 µM), hits mostly inhibitors; AlphaScreen L3MBTL1–H3K9me1 peptide binding; actives 0.66% (n = 230,000); Q9Y468; further: nearly all actives have a fitted effect of over 60% in size
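AlphaScreen assay: L3MBTL1 (50 nM final) was preincubated 30 min at room temperature with biotinylated H3(1-15)K9me1 peptide (75 nM final), then 30 min with library compounds; streptavidin donor and nickel chelate acceptor beads (10 ug/mL final) added, 30 min dark.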
HP1b binding inh: HP1-beta chromodomain-methylated histone interaction inhibition; P83916; AlphaScreen HP1-beta / biotin-H3K9me3 peptide binding; Potency, µM (series often up to 114 µM), most hits filed as inhibitors; actives 0.56% (n = 390,000); further: nearly all actives have a fitted effect of over 70% in size
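HP1-beta protein (50 nM final) preincubated 30 min at room temperature with biotinylated H3(1-18)K9me3 peptide (50 nM) in PBS pH 7.4, 0.01% Tween-20, then compound added for 30 min. AlphaScreen streptavidin donor/nickel chelate acceptor beads (10 ug/mL final), 30 min dark, luminescence read.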
G9a inh: G9a (human) methyltransferase inhibition | Q96KQ7 | G9a H3K9 monomethylation, AlphaScreen, 2 h | Potency, µM (highest dose often 102 µM), most hits filed as inhibitors | actives 8.8% (n = 350,000); further: nearly all actives have a fitted effect of over 75% in size
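Using a bead-based AlphaScreen, monomethylated H3K9 product from 2 h room-temperature reactions (G9a 20 nM, peptide 500 nM, SAM 20 uM) was detected with 0.5 ug/mL rabbit anti-H3K9me1 antibody.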
Hits are given with their value; n = inactive; u = inconclusive; x = no result shown; ! = not active in a repeat; [ ] = remark or other dose. The call rests on the fitted dose curve; in most records, active means well fitted inhibition curve with a large enough effect; inconclusive means small, poorly fitted or top-dose-only effect; inactive means no such curve, though single readings can be large or run the other way.

SMILES | JMJD2A Tudor | BAZ2B inh | L3MBTL1 block | HP1b binding inh | G9a inh
S=C1NCCNC(=S)NCCOCCOCCN1 | 40µM | n | x | n | n
C=CCOc1ccc(C=CC(=O)c2c(O)c(OC)c(OC)c(OC)c2OC)cc1 | 14µM | x | x | 50µM | x
O=S(=O)(Nc1ncccn1)c1ccc(NC(=S)N2CCN(Cc3ccc(F)cc3Cl)CC2)cc1 | n | n | x | n | n
COc1cccc(-c2cc(C(=O)Nc3cc(OC)c(OC)c(OC)c3)on2)c1 | u | n | x | n | n
COC(=O)/C=C1/S/C(=N/NC(=O)c2ccc(OC)cc2)NC1=O | n | n | x | n | n
NC(=O)NC(CC(=O)N1CCc2ccccc2C1)c1ccc(Cl)cc1 (stereo unspecified) | n | n | x | n | n
Cc1ccc(-n2c(=O)c3c(c4cc(C)ccc4n3C)n(CC(=O)Nc3c(C)cccc3C)c2=O)cc1 | n | n | x | n | n
CN(Cc1ccccc1)S(=O)(=O)c1ccc(NC(=O)c2cc(=O)c3ccccc3o2)cc1 | n | n | x | n | n
CC(=O)Nc1cccc(-c2csc(NCc3ccccc3)n2)c1 | 12.6µM | 20µM | n | u | 11.2µM
C=CCNC(=O)c1onc(CSc2nc3ccccc3[nH]2)c1C(=O)NCC=C | n | u | n | n | 56µM
COc1ccc(-c2cc(=O)c3cc(C)ccc3[nH]2)cc1 | n | n | n | n | u
O=C(CSc1nn(-c2ccc(F)cc2)c(=S)s1)N1CCN(C(=O)c2ccco2)CC1 | n | n | n | n | n
c1coc(C2OCC3(CO2)COC(c2ccco2)OC3)c1 (stereo unspecified) | n | n | x | n | n
Cc1ccc(NC(=O)COc2cccc(/C=C3\SC(=S)N(CCC(=O)O)C3=O)c2)cc1Cl | n[11.4 µM] | 44.7µM | x | n | n
CCCCCCN1C=CC=C/C1=C\C=C(C#N)C#N | u | 35µM | u | n | n[12.7 µM]
S=c1nc[nH]c2c1ncn2-c1ccccc1 | 0.631µM | x | x | n | x
Cc1ccc(C)c(NC(=O)CC2NCCNC2=O)c1 (stereo unspecified) | n | n | x | n | n
Clc1ccc2nc(-c3ccc(Br)o3)c(Nc3ccc4c(c3)OCCO4)n2c1 | n | x | x | n | n
CCC(=O)Nc1ccc(N2CCCCC2)c(C(=O)Nc2ccc(OC)cc2)c1 | u | n | x | n | n
COc1ccc(-c2nc(=S)[nH][nH]2)cc1 | 2.51µM | n | n | 79.4µM | 1.78µM
Cc1ccc(Cl)cc1NC(=O)c1oc2c(c1C)-c1[nH]ncc1CC2 | n | n | x | n | n
CCCCS(=O)(=O)Nc1ccc(C)cn1 | n | n | n | u | 7.1µM
CN(c1ccc(OCC(=O)N2CCOCC2)cc1)S(=O)(=O)c1ccc(Cl)cc1 | n | n | x | n | n
Cc1ccc(N2C(=O)[C@@H]3[C@H](C2=O)[C@H]2C=CC=NN2[C@@H]3C(=O)Nc2ccccc2)cc1 | n | n | n | n | 7.1µM
Cc1ccc(NC(=O)CSc2nnc(CNC(=O)c3ccco3)n2C)cc1C | n | n | n | n | n
SMILES | JMJD2A Tudor | BAZ2B inh | L3MBTL1 block | HP1b binding inh | G9a inh
CCCOc1cccc(C2C(C(=O)c3cccs3)=C(O)C(=O)N2CCN2CCOCC2)c1 (stereo unspecified) | n | u | x | n | 79µM
Cc1cc(NS(=O)(=O)c2ccc(Nc3nc(-c4sc(N)nc4C)cs3)cc2)no1 | 56µM | u | u | u | n[12.7 µM]
Cc1cc(C)c2c(CN3CCN(Cc4ccccc4)CC3)cc(=O)oc2c1C | u | u | x | n | 50.1µM
COc1ccc(NC(=O)CSc2nnc(N)s2)cc1 | n | n | n | n | 79µM!
NC(=O)CC1NC(=O)c2cc([N+](=O)[O-])cc(I)c2OCCC(C(N)=O)NC(=O)[C@@H]2CCCN2C1=O (stereo partly specified) | n | n | n | n | 79µM
CCCCn1c(SCC(=O)c2ccc(OC)c(OC)c2)nc2cc(S(N)(=O)=O)ccc21 | n | n | x | n | 50µM
CCOc1ccc2nc(NC(=O)Nc3cccs3)sc2c1 | u | n | n | n | 45µM
Nc1c(C(=O)Nc2ccccc2)sc2nc(-c3ccco3)ccc12 | n | n | n | n | 11.2µM
O=C(O)c1cc(N/N=C/c2ccncc2)ccc1Cl | n | n | n | n | n
O=C(N/N=C\c1ccc(COc2ccc([N+](=O)[O-])cc2)o1)c1ccc(Cl)cc1 | n | n | x | n | n
Cc1c(Cl)c(C(F)F)nn1CC(=O)NC1C(=O)N2C(C(=O)O)=C(CSc3nnnn3C)CSC12 (stereo unspecified) | n | n | x | n | 28µM
Cc1ccnc(NC(c2cccc(O)c2)c2ccc3ccc(C)nc3c2O)c1 (stereo unspecified) | u | u | x | n | 11µM
Cc1ccccc1/C=N\NC(=O)c1ccc(Cn2cccn2)o1 | 56µM | n | n | n | n
O=S(=O)(/N=C(/NC(=S)Nc1ccccc1)c1ccccc1)c1ccc(Cl)cc1 | n | n | x | u | 11µM
Cc1ccc(C)c(-c2cc(C(=O)NNC(=S)NCC(C)C)c3ccccc3n2)c1 | n | n | n | n | 10µM
